Source: PubChem BioAssay
Pf growth 96h – inhibits malaria parasite growth, 96 h; P. falciparum luciferase reporter growth, 96 h; Potency, µM (doses to about 28.7 µM), without a hit: at the highest dose activity change, negative = inhibition, usual class: inhibitors; hit rate 6.9% among 320,000; AID 504834; further: potency means the concentration at half of the fitted maximal effect; on the % scale 0 is the no-effect control and ±100 the full control effect
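Luminescence readout: decreased luciferase signal marks inhibited growth of reporter-expressing P. falciparum in infected red cells (2% hematocrit, 0.05% parasitemia final), exposed to compound two generations (96 h, 37 C, 5% CO2).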
Pf growth 48h – P. falciparum growth inhibition at 48 hours (one generation); P. falciparum luciferase growth in erythrocytes, 48 h; hit rate 5.9% among 310,000; Potency, µM (doses to about 28.7 µM), without a hit: top-dose activity change, negative = inhibition, usual class: inhibitors; further: potency means the concentration at half of the fitted maximal effect; on the % scale 0 is the no-effect control and ±100 the full control effect
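Firefly luciferase activity from engineered P. falciparum reports growth; inhibitors lower the luminescent signal. Cultures contained 2% hematocrit erythrocytes at 0.1% final parasitemia.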
Shiga inhibitor – inhibitors of Shiga toxin in Vero cells. Vero cells, Shiga toxin protein synthesis inhibition reporter. inhibition, % at 38.7 µM. hit rate 9.2% among 290,000. AID 2315; in the data active means inhibition mostly above about 28%, no sharp cut-off; inactive means mostly below about 43%; further: 0% is about no effect
Cycloheximide cs – counter-screen hit for Shiga toxin inhibitors, cycloheximide; hit rate 12% among 300,000; max response, %; cell reporter, cycloheximide protein synthesis inhibition counterscreen; in the data active means max response mostly above about 13%, no sharp cut-off; inactive means mostly below about 14%; further: read at 38.3 µM for the half of the compounds with a filed dose; 0% is about no effect
HCV inh – blocks hepatitis C virus; Huh7.5.1 HCVcc-Cre infection, luciferase reporter, 44 h; Potency, µM (titrated, usually from 41.8 µM), without a hit: at the highest dose activity change, negative = inhibition, actives largely listed as inhibitors; hit rate 3.4% among 340,000; further: potency means the concentration at half of the fitted maximal effect; on the % scale 0 is the no-effect control and ±100 the full control effect
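Cells (1,000/well) were plated 4 h before compound, then infected with HCVcc-Cre virus (~0.5 moi). After 44 h further culture, infection was read as luciferase luminescence following a 15 min substrate incubation at room temperature.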
HCMV antiviral – blocks human cytomegalovirus replication; hit rate 4.5% among 410,000; activity change, negative = inhibition, % at 57.5 µM; HFF cells, HCMV-luciferase reporter, 72 h; hits give low values; in the data active means activity change below about -60%; inconclusive means no clear call, values can overlap the other calls; inactive means above about -39%; further: on the % scale 0 is the no-effect control and ±100 the full control effect
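Inhibition of viral replication was scored as loss of reporter luminescence in HFFs infected with HCMV-luciferase (MOI 1 PFU/cell) for 72 h; compounds tested at 2 doses, normalized to buffer and Salinomycin controls.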
Active calls of the source: *; ? = inconclusive; nt = not tested or not shown. This is a sample that favours compounds with a hit; in the whole collection about 21% have one here. Unless noted, the call rests on the fitted dose curve; in most records, active means well fitted inhibition curve with a large enough effect; inconclusive means small, poorly fitted or top-dose-only effect, or another doubt; inactive means no such curve, though single readings can be large or run the other way.

SMILES	Pf growth 96h	Pf growth 48h	Shiga inhibitor	Cycloheximide cs	HCV inh	HCMV antiviral
Cc1ccccc1N=Nc1ccc(O)c2ncccc12	?	0.37µM*	1.6	-3.5	?	-92.9*
COc1ccc2c(c1)CC(C(=O)NCCc1ccc(S(N)(=O)=O)cc1)CO2 (stereo unspecified)	nt	nt	nt	nt	nt	-3.2
CCOC(=O)C1CSCCS(=O)(=O)N1Cc1ccc(F)cc1F (stereo unspecified)	nt	nt	nt	nt	nt	-17.5
C=C(C)c1cccc(C(C)(C)NC(=O)Nc2ccc(OC)nc2)c1	?	?	-3.8	3.1	?	?
CCC(=O)CC	nt	nt	5.3	-7.5	nt	nt
CCOc1ccc(NC(=O)C(C)n2c(=O)cc(-c3ccccc3)c3c(C)nn(C)c32)cc1 (stereo unspecified)	nt	nt	nt	nt	nt	1.3
CCOc1ccc(CCNC(=O)COC(=O)c2nn(C)c(=O)c3ccccc23)cc1OCC	41.0%	2.94µM*	nt	nt	3.2%	-1.5
COc1ccc(C)cc1NC(=O)c1cc2ccccc2cc1OCC(=O)NCc1ccco1	?	nt	7.5	29.7*	?	45.2
O=c1oc2ccc3ccccc3c2cc1-c1nnc(Nc2ccccc2F)s1	nt	nt	nt	nt	nt	-37.5
CC1=NC(=O)C(N=Nc2ccccc2C(=O)O)N1c1ccccc1 (stereo unspecified)	4.65µM*	-29.8%	8.3	-1.5	-9.3%	37.7
CCCN1C(=O)COCc2cc(-c3ccc(N(C)C)cc3)ccc21	nt	nt	nt	nt	nt	74.9
O=c1c2cnn(-c3ccccc3)c2nc(-c2cccs2)n1-c1ccc(Cl)cc1	?	?	27.6	-4.0	?	-23.1
O=C(COC(=O)c1cncc(Br)c1)NC1CCCCC1	78.8%	?	2.3	-6.4	-1.7%	92.0
O=S(=O)(Nc1cccc2cccnc12)c1ccc(Br)s1	nt	nt	8.1	27.4	nt	nt
CCOC(=O)N1CCN(CC(O)COc2ccccc2[N+](=O)[O-])CC1 (stereo unspecified)	?	7.4%	18.3	11.4*	5.6%	?
CC(Sc1nnc(-c2cccnc2)n1-c1ccccc1)C(=O)NCc1ccc2c(c1)OCO2 (stereo unspecified)	nt	51.6%	76.4*	39.6*	-0.8%	11.6
CCCC(=O)Oc1ccc(C2NC(=O)c3ccccc3O2)cc1 (stereo unspecified)	-26.5%	1.2%	nt	1.1	1.5%	5.3
O=[N+]([O-])c1ccc2nc(NCCCO)nc(-c3ccccc3)c2c1	11.7µM*	?	3.7	-4.9	-11.6%	27.8
CCCCN=CN1c2cc(OC)ccc2-n2cccc2C1c1ccccc1 (stereo unspecified)	nt	nt	nt	nt	nt	85.2
COC(=O)c1cc(NS(=O)(=O)c2ccc(N3CCOCC3)c(N)c2)cc(C(=O)OC)c1	4.15µM*	?	5.3	-2.8	4.7%	71.6
O=C(CSC1=NNC(c2ccccn2)S1)Nc1ccc(C(F)(F)F)cc1 (stereo unspecified)	?	?	37.9*	23.3*	-2.2%	-74.7*
CCCOc1ccc(CNC(=O)Cc2cccs2)cc1	?	71.0%	108.1*	45.8*	-5.0%	34.6
CCCC(=O)NC(=S)Nc1ccccc1N1CCOCC1	10.4µM*	-23.9%	9.3	0.3	-3.8%	10.6
Cc1cc(C(=O)Nc2c(C)nn(Cc3ccc(Cl)cc3)c2C)no1	?	-3.1%	-11.3	-1.8	11.9%	-35.6
CCCN(C(=O)CSCc1c(C)noc1C)c1c(N)n(Cc2ccccc2)c(=O)[nH]c1=O	1.0%	1.5%	nt	nt	6.1%	24.7
SMILES	Pf growth 96h	Pf growth 48h	Shiga inhibitor	Cycloheximide cs	HCV inh	HCMV antiviral
Cc1ccsc1C1Nc2ccccc2C(=O)N1O (stereo unspecified)	?	-14.7%	46.6*	20.2*	15.8%	?
COc1cc(C(=O)C(=O)c2ccc(OC)c(OC)c2)ccc1O	nt	nt	nt	nt	17.4%	22.7
CC1CCN(CCCCOc2ccc([N+](=O)[O-])cc2)CC1	?	?	-22.6	-3.2	12.9%	-2.7
Cc1noc(C)c1COc1cccc(C(=O)N2CCN(C/C=C/c3ccccc3)CC2)c1	nt	10.4µM*	-7.3	-0.7	?	-6.6
CCCCCNC(=O)CCn1c(=O)[nH]c2ccccc2c1=O	nt	nt	nt	nt	nt	-30.7
CCc1ccc(NC(=O)CC2C(=O)N(c3cccc(C)c3)C(=O)N2CCC(C)C)cc1 (stereo unspecified)	nt	nt	nt	nt	nt	-14.1
Cc1nonc1NC(=O)CSc1nc(C23CC4CC(CC(C4)C2)C3)nc2ccccc12	?	?	1.5	-1.3	?	-68.8*
COc1ccc(Nc2nnc(-c3ccc(C)c(S(=O)(=O)N4CCOCC4)c3)c3ccccc23)cc1	nt	nt	nt	nt	nt	-99.2*
